Bioassay records deposited in PubChem by The Scripps Research Institute Molecular Screening Center.
An excerpt weighted towards active compounds, which were near 3.5% of everything screened.
TEAD-YAP inh: TEAD-YAP interaction inhibition, primary screen, TEAD-YAP interaction inhibitor project, luminescence, HEK-TIYL cells; TEAD-Gal4/YAP UAS-luciferase luminescence; inhibition, % at 9.12 µM; 640,000 tested, 1.4% active; in the data active = inhibition above about 32%;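 note: 0% = median of test compound wells and 100% = reference inhibitor wells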
MITF inh: MITF inhibitors, primary screen, biochemical, AlphaScreen, human | Microphthalmia-associated transcription factor (Homo sapiens), O75030 | AlphaScreen MITF homodimerization, bead proximity signal | inhibition, % at 2.6 µM | 650,000 tested, 0.91% active | AID 1259374, 2018; in the data active = inhibition above about 50%;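 note: 0% = vehicle wells with protein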
FBW7 act: FBW7 E3 ligase activators, primary screen, biochemical, AlphaScreen, human. normalized activity (activation), % at 26.1 µM. F-box/WD repeat-containing protein 7 (Homo sapiens), Q969H0. AlphaScreen FBW7–phospho-cyclin E peptide binding, activator screen. 650,000 tested, 0.13% active; in the data active = normalized activity above about 1.9%;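 note: purified mutant Fbw7 with reduced substrate affinity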
GPR151 ag: activators of human GPR151, primary screen, cell-based, PathHunter beta-arrestin, luminescence; G-protein coupled receptor 151 (Homo sapiens), Q8TDV0; PathHunter beta-arrestin GPR151 cells; activation, % at 11.2 µM; 650,000 tested, 1% active; in the data active = activation above about 4.9%;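 note: 0% = median of compound wells and 100% = cells with positive control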
Target sequence (Q8TDV0 whole entry, looked up): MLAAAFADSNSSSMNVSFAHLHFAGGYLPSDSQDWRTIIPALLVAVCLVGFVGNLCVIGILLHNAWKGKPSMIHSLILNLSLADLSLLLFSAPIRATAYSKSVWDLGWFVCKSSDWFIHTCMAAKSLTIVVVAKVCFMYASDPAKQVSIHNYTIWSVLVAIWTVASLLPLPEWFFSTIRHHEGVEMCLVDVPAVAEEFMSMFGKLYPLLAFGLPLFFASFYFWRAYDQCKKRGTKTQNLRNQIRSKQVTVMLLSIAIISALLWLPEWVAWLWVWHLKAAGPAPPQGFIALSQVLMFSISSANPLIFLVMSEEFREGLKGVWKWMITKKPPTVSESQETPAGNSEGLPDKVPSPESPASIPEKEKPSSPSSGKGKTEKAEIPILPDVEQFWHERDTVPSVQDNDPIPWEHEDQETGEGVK
* = called active by the depositor; nt = not tested or not shown; ! = not confirmed by another sample.

SMILES	TEAD-YAP inh	MITF inh	FBW7 act	GPR151 ag
CCC(=O)N(/C=C1\Sc2ccccc2C1=O)c1ccccc1OC	83*	-2	0	1
COc1ccc(/C=C/c2nc3ccccc3n2C)cc1	98*	-7	0	-11
COc1cc(/C=C/c2ccc3cccc(OC(C)=O)c3n2)c(Br)cc1OC(C)=O	0	23	0	0
CCN(CC)c1ccc(/C=N/NC(=O)c2cccnc2)c(O)c1	70*	28	0	-1
COc1ccc(CC(=O)Nc2ncc3ccc(-c4cn[nH]c4)cc3c2Cl)cc1	40*	14	1	1
O=c1/c(=C/c2cn(-c3ccccc3)nc2-c2ccc(Cl)cc2)sc2nc3ccccc3n12	-2	7	0	0
CN(C)c1ccc2nc3ccc(=[N+](C)C)cc-3sc2c1	32	-204	19*	-1
Cc1sc2ccccc2[n+]1CCO	-17	-1	0	1
O=C(Nc1nc2cc3c(cc2s1)OCO3)C1=COCCO1	52*	4	0	-12
COc1cc(NC(=O)c2ccnc(-c3ccc(N4CCN(C)CC4)cc3)c2)cc(OC)c1OC	-27	14	0	1
N/C(=N\N=C\c1ccc(O)c(O)c1)SC1CC(=O)N(c2ccc(C(=O)O)cc2)C1=O (stereo unspecified)	-6	82*	0	0
Cc1cc(C2C(C#N)=C(N)N(c3ccccc3Cl)C3=C2C(=O)CCC3)c(C)s1 (stereo unspecified)	4	7	0	-2
Cc1ccn2c(-c3csc(Nc4ccc(Cl)cc4)n3)c(C)nc2c1	55*	-7	0	-1
CN1CCN(c2ccc(-c3nc(NCc4ccccc4)c4ncn(-c5ccsc5)c4n3)cc2)CC1	4	5	0	0
CCOc1ccc2nc(N3CCC(C(=O)Nc4cccc(C(C)=O)c4)CC3)sc2c1	69*	19	1	1
COc1ccc2ccccc2c1CN1CCN(C)C(CCO)C1 (stereo unspecified)	-1	-1	0	1
CCOc1cc(N2CCOCC2)c(OCC)cc1NC(=O)CN1CCCC1	-3	83*	-1	0
COc1ccccc1N1C(=O)NC(=O)/C(=C\c2ccco2)C1=O	0	62*	-1	0
COc1cc(Nc2nc(Nc3cnccn3)nc3nc[nH]c23)cc(OC)c1OC	34*	1	4.5*	2
O=c1[nH]c2ccc(S(=O)(=O)NCCCO)cc2[nH]1	5	21	1.9*	0
CC(C)[C@@H](CO)Nc1ccc2ncc(-c3ccc(N(C)C)cc3)n2n1	-4	-8	-1	-1
O=C(Nc1nc2ccccc2s1)c1ccccc1F	87*	2	1	-11
COc1ccc(/C(N)=N/OC(=O)c2ccc(C)cc2Cl)cc1	-15	3	0	0
CC(OC(=O)CNC(=O)C12CC3CC(CC(C3)C1)C2)C(=O)Nc1ccc(C#N)cc1 (stereo unspecified)	3	-14	0	0
Cc1nnc(NC(=O)c2ccc(N3C(=O)c4ccccc4C3=O)cc2)s1	4	5	0	-1
SMILES	TEAD-YAP inh	MITF inh	FBW7 act	GPR151 ag
CCCCOc1ccc(C2=N/C(=C\c3ccc(Br)cc3)C(=O)N2c2ccc(C(C)=O)cc2)cc1	-2	-12	0	-1
CCNc1nc(NCC)nc(-n2nc(C)cc2C)n1	53*	-2	0	3
Cc1ccc(-n2c(SCC(=O)Nc3nccs3)nnc2-c2ccccn2)c(C)c1	17	4	0	2
CC(C)n1cnc2c(Nc3ccc(N4CCOCC4)cc3)nc(-c3ccc(C(N)=O)cc3)nc21	32*	2	0	-1
NS(=O)(=O)c1ccc(N2CCN(S(=O)(=O)c3cccs3)CC2)c([N+](=O)[O-])c1	34*	0	0	1
N#Cc1cc(-c2ccnc(Nc3cccc(CN4CCCCC4)c3)n2)cc(N2CCOCC2)c1	86*	16	0	-1
O=C(/C=C/c1ccccc1Cl)NCc1ccco1	-27	11	0	0
c1ccc(-n2ncc3c(N4CCOCC4)ncnc32)cc1	70*	1	0	-1
COc1ccc2c(c1)CC(C(=O)Nc1ccc(-c3cn[nH]c3)cc1O[C@@H]1CCN(C)C1)CC2 (stereo partly specified)	2	10	0	-1
COc1cc2oc(=O)cc(C)c2cc1C=O	62*	12	0	-1
CS(=O)(=O)N1CCC(C(=O)N2CCN(CC(=O)c3cccs3)CC2)CC1	-4	-9	0	-1
COc1ccc(-n2nc3c(c2NC(=O)CCC2CCCC2)CS(=O)C3)cc1 (stereo unspecified)	-11	-7	0	0
c1ccc(-c2noc(-c3cc(-c4ccncc4)nc4ccccc34)n2)cc1	-2	10	0	1
CC(=O)NC(c1ccc(C(C)C)cc1)c1ccc2cccnc2c1O (stereo unspecified)	83*	24	-1	3
c1ccc2sc(N3CCN(C4CCCCC4)CC3)nc2c1	69*	7	0	0
Cn1cc(-c2ccc3cnc(Nc4ccc(-n5ccnc5)cc4)nc3c2)cn1	72*	7	0	-1
c1ccc(Nc2nc(Nc3ccc(N4CCOCC4)cc3)c3ncn(-c4ccsc4)c3n2)cc1	39*	6	0	3
COC(=O)C1=C(C(=O)OC)SC(=C2C(=S)C(C)(C)N(C(=O)c3ccc(F)cc3)c3ccc(OC)cc32)S1	-1	12	0	-1
Cc1ccc(CNC(=O)c2ccc(C)cc2)cc1	-20	28	1	0
COc1ccc(S(=O)(=O)Cc2ccc(C(=O)N3CCN(C)CC3)o2)cc1	-4	16	1	-2
CN1C(C(=O)Nc2ccccn2)=C(O)c2sccc2S1(=O)=O	-4	9	2.0*!	0
CN1CCN(c2ccc(-c3cncc(/C=C/c4ccccc4)n3)cn2)CC1	41*	-19	0	0
COc1ccc(S(=O)(=O)Nc2cc(Cl)ccc2OC)cc1	61*	3	0	-3
Cn1cc(-c2ccnc(NC(=O)Cc3ccc(F)cc3)c2)cn1	48*	-18	0	1
O=C(Cc1csc(-c2ccccc2)n1)NCc1ccco1	-3	4	0	1
SMILES	TEAD-YAP inh	MITF inh	FBW7 act	GPR151 ag
O=C(CCN1Cc2ccccc2OC(c2ccccc2)C1)NCC1CCS(=O)(=O)C1 (stereo unspecified)	7	10	0	0
CC(C)(Oc1ccc(Cl)cc1)C(=O)N1CCCC1	2	15	0	1
O=C1NCC(O)=C1C=Nc1ccc(O)cc1	5	15	0	0
N#CC1=C(N)Oc2c(sc3ccccc23)C1c1ccc(Cl)cc1Cl (stereo unspecified)	-1	6	0	0
c1ccc(C(c2nnnn2C2CCCC2)N2CCN(C3CCCC3)CC2)cc1 (stereo unspecified)	-4	-4	0	-1
Cc1cc(C(=O)N2CCCC(c3nc(-c4ccncc4)ncc3-c3ccccc3C)C2)no1 (stereo unspecified)	58*	-7	0	1
COc1ccc(/C=C/C(=O)Nc2sc3c(c2C(=O)O)CCCC3)cc1	8	1	0	1
CCCNc1nccn2c(-c3cccc(NC(C)=O)c3)cnc12	69*	-14	-1	-1
